The supplement of paper PMC12632987
Over roughly 4,500 sequences, “median log2 fold change of GCK-ALFA target abundance (FLAG IP / Myc IP barcode read proportion)” has its median near 0.078; the lowest 2% begin near -0.6. The full list was thinned out, with the lowest values kept by preference.

B1: GBRAP_78_6736 (protein)
chain: EIEELIDKALEELNRAARLAQQFPLEEQTELLDLIIDASTLLEEAEEEGFDLKLLEEALKKLKEALKLAKKLKTPLAEKLAKELEEAIKLVEKAIKLVKE
B2: GBRAP_128_3567 (protein)
chain: STAAAVAQARALLEAIKAGDAATRRAAAEALVALLAAADPETREAITAEILERLPELSAEDLEVLADVFRAARPAADPATAEALAEIQVEALNEREEKEE
B3: GBRAP_35_5597 (protein)
chain: DTDQLAVDSLIDMIEATIEGIPELPVDTLVSITNLLIKDAEELRKQLKNNVEALERIAKALEKLKEALKKHHGDNPKVQETIEKVEKAIKELKEQAKKAL
B4: GBRAP_184_5329 (protein)
chain: KTLEVHIENLPIEEIKKKVEEALKEAAAQGAALSIYIDASGYSIEEIKELIEYIGELAKKYGVKDVTLGIDKAVNEEEADILIEIADKYGIRLVLPLEDE
B5: GBRAP_184_5332 (protein)
chain: KTLEVHIENLPIEEIIKKVEEAAKKAAEEGADLLISIDASGYSIEEIIELIKKIGEIAKKYGVKNVTLGIDKEVNEEEADKLIEEADKYGIRLVLPLKDE
B6: GBRAP_83_6990 (protein)
chain: KEKITVAANGDDIEEAAEIVIDLTKEEGYEVDVEIIATKEDWEKVLEMVERLAEAGIETDITVLAEGITEEEAKEKQKELEEIAKEHGVNINVKVYAIEP
B7: GBRAP_83_6970 (protein)
chain: MEKVDVVTTPDHVEEAAEAARDLAEEEGYEVTVILVGSPEEVLKSAEIVAEKLKDIKNVSIRAAVRGVRKEEAEKTKKKLEEIGKKYGLKVEFDAELIEE
B8: GBRAP_106_2555 (protein)
chain: SEEEKFEKLIKESREEAEKEIADTRAWLAARRDQLTPEEIRAIETYTKKYLVAKILHKAIEAGFITKEEAEEILKEALSKTDFTPEEAVKFTLEKIKELY
B9: GBRAP_160_4809 (protein)
chain: MEKAEKLLEEARKDLLETAEASKDLPIEDRARLLEAEGYTSILDFEEELNISDETEEKLAQVVDDLVATLLANPDLSDEEVLALVEEAAEKMKEIVKEEV
B10: GBRAP_160_4810 (protein)
chain: KEKAEKLMEEARKDLLETAEASADLPIEDRARLLEAEGYTSILDFEEELNISDETEEELDEVVDDLVARLLANPDLSREEVLALVEEAVERMKEIVEKEV
B11: GBRAP_74_6512 (protein)
chain: MEELLAKLKEAAEAKDVDKLVALALEIAETGDKETIEKAAEIVVAFVEANLDTLTPEELEKLSDALATLADKLMELGGDSEVVNRVAETAVALEKKLLAL
B12: GBRAP_52_5860 (protein)
chain: MVEEALEKLRKAVEAMKAGKEEEAEKILKEIVENFDEETILAAAEAFAKEMATATPEEAEAAFRTAEMLGKILEEAGFDEEVVTLIEDTIGAAVARVEAA
B13: GBRAP_139_3742 (protein)
chain: SEMEKKVEEAAKKVAELKDDPEAVADYLTETIASVDEETAEKIARAAVEVLADLPVEERLALDDLILDKLEEAGVDEDKITIVEAELNGGLARHAYAEEL
B14: GBRAP_139_3708 (protein)
chain: SALEEKVAEAKELTKETLENPEESIKKIVELLLSVSEEDLEVVVKAIAETLSEFPLDTAEELADKLLEEVKKRSKDEDKVNIVEAVLNGALARKAYEEEL
B15: GBRAP_80_6860 (protein)
chain: DEARLAAARARLKALLPEAAALIDEVVAIAKELGVPNADIADLLDALAELAEVDPELAKELLEELLEDLREEKEAGDAENALATVRGYAGEALMEAEELE
B16: GBRAP_95_7064 (protein)
chain: EEDLEIAEDLIDTAEDLVEIGLYEQAARAAKAAVEELKEIGYTGELALRAAEVLVKVAEATGNEEAAELAKEVLEEIRKAGGDEKKIEELEKRLEKALKK
B17: GBRAP_52_6171 (protein)
chain: SAEKARKMAEELLEAIKAGDEEKVKKILEEIAKNYTDEEIAAMLREVAKRVPSLSPEDQERVVEAALELEDIAVKAGHDENVLQIEVARVAAAAYDALQA
B18: GBRAP_53_6396 (protein)
chain: AEKEIKEGLKELEALIKRVKADPTLDPKEVAKEASALFKALVAAGAPEEELVKLAKELAEAVKAKGLGVEVSTALAKAAAEAGAEEVQYVFTEAAVEDLE
B19: GBRAP_160_4238 (protein)
chain: SEEIEKLREEITDEAELLLDVLLESPKSQWPAYARAFAGDIVQIVEENENVSDETEEKVAELADEMVAELVAARDASPEELAALLERFVERIVKTVEEGV
B20: GBRAP_128_3427 (protein)
chain: STAAKVAEVEALLEAMLTADAAEAAALARRIAALMLASDLETVEAMVEVILSMLPKFTAEQLEILADALREARPEFTPEKQLLVSEVEVAALNEAEEKEE
B21: GBRAP_160_4711 (protein)
chain: MEVKEKLKKYVEEEFEEAKELIKGESIEQRAIIVEGTIGEIIMELFEEEEASDELIDEVDKIGDELVETILANPDLTEEEIEELIEKAEEEIKKAIDKYV
B22: GBRAP_39_5693 (protein)
chain: EEDEENEDHVSYLQALAAKRLYETGISLEEATKEAKKILEEEAKRNPELKELLEELIKLAEEKGDEAKEVLIGVAVLIEEGEPKEEIKEHIEKAIKYFKK
B23: GBRAP_95_7034 (protein)
chain: EDDKLALESALEVAVAAAELGDEEAAARALKEALELLKKAGKVKLDPELLKETIEVIREVGVKKLPKEEVLELLELLKESAETEEVKKLAEEAIEEVKKR
B24: GBRAP_74_6536 (protein)
chain: SEEKEKVIKEINEAETIEEAIEITEKVLETDDKELARAAVQELLLKAAERKDELTLEEAERLVEVIVRAFEKNGIVVETREEAEALNTVLTKALELEEKA
B25: GBRAP_166_4984 (protein)
chain: MEEELVEELKKYLEELAEKMKEAGPEERQELVAEAAERLAEAREKGLSREKLGELVEYLLRLAREVGIPISAVEGALSILADLDEEEIDILDEAARRVAA
B26: GBRAP_128_3314 (protein)
chain: MDEERLEEAREIVERMKEADLEELAELTRRLAELLGTLTPEERDIVAEIFREGLKELSAEKLDVVADVLREVRPSLDPETANVVADLEVEALNEAVEKEE
B27: GBRAP_74_6519 (protein)
chain: EEELLAALEAAAAAGDAATAVALARRIVAEGSLEAVERAARIMVAFVERHADALSPEELEAVADALAELADELMLRGGDSEVVLAVARAAVALEERRRAL
B28: GBRAP_128_3579 (protein)
chain: SVEEVRAEVRALLEAMKTADAAEQKAIATEIATRFTTLTPEERRAAAETIEELLPELSAEQLDILADALRAARPTADPEAANLLADVEVAALNEALEKEE
B29: GBRAP_160_4226 (protein)
chain: METVEKIVKVFRDTFLEALELIEGESAEERAVILDVAVGEVILEVSEIEEATDEMEEVVDKKAEALAAALLAAADASAAERRALVDKAAAELRKELEKIE

The binders below were run against GABARAP, O95166 (assay: median log2 fold change of GCK-ALFA target abundance (FLAG IP / Myc IP barcode read proportion) (log2 ratio); each designed protein is fused to an ALFA-tag nanobody in HEK293 cells to bring the named protein to FLAG-tagged glucokinase (GCK); Myc marks an untargeted standard; higher = target protein stabilised (more abundant)). Details: target protein: 3xFLAG-MCP-GCK-ALFA reporter; HEK293 landing pad (RPLP).
Protocol: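 LABEL-seq trans screen in HEK293 landing-pad cells. Each de novo designed 100-aa effector handle, binding the indicated effector (E3 ligase, DUB or autophagy protein), is fused to a constant NbALFA target handle and induced with 2 ug/mL doxycycline. A FLAG-MCP-GCK-ALFA target and a Myc-MCP standard reporter were transfected, and after 48 h circRNA barcodes were recovered by anti-FLAG and anti-Myc IP and sequenced. The value is the median across barcodes (at least 3 per design) of log2(FLAG/Myc read-proportion ratio), with the two transfection replicates pooled. Negative values mean degradation and positive values mean stabilisation of the target.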

Sequence of GABARAP, O95166 (O95166 whole entry, the tested form may be a part): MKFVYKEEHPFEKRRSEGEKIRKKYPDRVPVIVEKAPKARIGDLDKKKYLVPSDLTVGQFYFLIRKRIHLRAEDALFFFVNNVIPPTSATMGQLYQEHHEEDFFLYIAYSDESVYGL

Binder	median log2 fold change
B1	-0.0442
B2	0.197
B3	0.00193
B4	-0.086
B5	-0.598
B6	-0.0785
B7	0.197
B8	-0.507
B9	-0.35
B10	-0.669
B11	0.23
B12	0.165
B13	0.187
B14	0.163
B15	-0.593
B16	0.373
B17	-0.631
B18	0.274
B19	-0.458
B20	0.18
B21	-0.152
B22	0.24
B23	0.352
B24	-0.769
B25	0.23
B26	0.162
B27	-0.0734
B28	0.177
B29	-0.651
